From PubChem BioAssay AID588342 (National Center for Advancing Translational Sciences (NCATS), 2011)
Screen size: about 360,000 compounds; about 25,000 (6.9%) were called active. Roughly 9% stayed inconclusive and do not appear here. Shown is part of a subset that was picked to be rich in actives. Unmarked numbers belong to inactive results. The call rests on the fitted dose curve; in most records, active means well fitted inhibition curve with a large enough effect; inconclusive means small, poorly fitted or top-dose-only effect; inactive means flat fitted curve, though single readings scatter.

Molecular target: Luciferin 4-monooxygenase (Photinus pyralis) (UniProt P08659)
Sequence (P08659 whole entry, looked up): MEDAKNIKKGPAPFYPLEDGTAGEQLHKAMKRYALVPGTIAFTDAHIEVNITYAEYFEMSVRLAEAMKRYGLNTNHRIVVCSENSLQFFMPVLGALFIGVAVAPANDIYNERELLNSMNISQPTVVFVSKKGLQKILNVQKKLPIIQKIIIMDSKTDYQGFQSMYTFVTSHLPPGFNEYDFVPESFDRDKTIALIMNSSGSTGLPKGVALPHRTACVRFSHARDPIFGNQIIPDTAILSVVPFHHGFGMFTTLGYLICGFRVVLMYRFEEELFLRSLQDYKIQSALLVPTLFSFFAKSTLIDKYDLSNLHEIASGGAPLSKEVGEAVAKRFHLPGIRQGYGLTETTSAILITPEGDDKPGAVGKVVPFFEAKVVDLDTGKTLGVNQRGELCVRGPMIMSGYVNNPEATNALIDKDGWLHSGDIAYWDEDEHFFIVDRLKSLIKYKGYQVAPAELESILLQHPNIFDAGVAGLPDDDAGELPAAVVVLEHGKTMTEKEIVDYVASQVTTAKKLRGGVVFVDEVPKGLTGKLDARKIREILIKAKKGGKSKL
Experiment: qHTS profiling assay for firefly luciferase inhibitor/activator using purifed enzyme and Km concentrations of substrates (counterscreen for miR-21 project); further: nearly all actives have a fitted effect of over 55% in size;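 on activity change, negative = inhibition: plate controls were vehicle for no effect and reference inhibitor for full effect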
Settings: purified FLuc, luminescence inhibition; series mostly up to 57.5 µM; activity change, negative = inhibition: at the top concentration
Summary of the method: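 Purified P. pyralis luciferase (10nM final) with 10uM D-luciferin and 10uM ATP (Km levels) in 50mM Tris acetate pH 7.5, 10mM Mg acetate, 0.01% Tween-20, 0.05% BSA; qHTS 6-point titration, ~60 µM downward; luminescence read.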
Potency means the concentration at half of the fitted maximal effect.

Point of comparison: `COc1ccc(C(=O)NNS(=O)(=O)c2ccc(C)cc2)cc1`, “activity change, negative = inhibition” value 5.49%. Against it:
- COc1ccc2c(c1)c(N1CCCC1=O)c(C(=O)Nc1ccccc1C(F)(F)F)n2C — lower, -1.46%
- CCOc1ccc(NC(=O)c2cn(C3CCCCC3)c(=O)c3c2c2ccccc2n3C)cc1 — lower, 0.366%
- CCOc1ccc(NC(=O)CN(C)C(=O)Cc2sc(C)nc2-c2ccc(F)cc2)cc1OCC — lower, 1.86%
- O=C1CC(c2ccc(F)cc2F)c2cc3c(cc2N1)OCO3 (stereo unspecified) — lower, -7.02%
- O=C(c1ccccc1)N1CCC(CC2CC(c3ccc(Cl)cc3)=NO2)(C(=O)NCC2CCCCC2)CC1 (stereo unspecified) — lower, -0.0551%
- Cc1nnc2n1N=C(c1ccc3c(c1)NC(=O)CO3)CS2 — lower, -2.33%
- Cn1c(=O)cc(OCC(=O)N2CCN(c3ccccc3)CC2)c2ccccc21 — lower, 1.2%
- CCOc1ccc(NC(=O)c2c(NCc3cccc(OC)c3OC)sc3c2CCC3)cc1 — lower, 2.55%
- COc1ccc(C(=O)C[n+]2ccc(C)cc2)cc1 — higher, 8.37%
- Cc1[nH]nc(-c2ccc(OCc3cnn(-c4ccccc4)c3)cc2O)c1Oc1ccc(Cl)cc1 — lower, 0.697%
- COc1ccc(CC(=O)c2ccc(O)cc2O)cc1OC — lower, -6.24%
- Cc1cccc(OCC(=O)N(Cc2ccc(C(C)C)cc2)Cc2ccco2)c1C — lower, 0.0838%
- COc1cc(OC)c(NC(=O)c2c3c(nn2C)-c2ccccc2SC3)cc1Cl — lower, -3.89%
- CSc1nc(=O)c2c(n1C)NC(=O)CC2c1ccccc1OC(C)C (stereo unspecified) — lower, -0.768%
- Cc1nc(SCC(=O)NC2CCCCC2C)c(C#N)c(C)c1C (stereo unspecified) — lower, -0.552%
- CCS(=O)(=O)c1nc(S(=O)(=O)c2ccc(C)cc2)c(NCc2ccc(Cl)cc2)s1 — lower, -6.34%
- CCn1c(C(=O)Nc2cc(Cl)ccc2C)cc2sc(Cl)cc21 — higher, 14.4%
- CCOc1ccc(-c2cc3c(=O)n(CC(=O)NCc4ccc(OC)cc4)ccn3n2)cc1 — lower, -25.5%
- c1ccc(CSCCc2ccncc2)cc1 — lower, 3.4%
- Cc1cc(C)c(SCCc2ccncc2)c(C)c1 — lower, 4.66%
- C/C(=N\NC(=O)CCn1nc(C)cc1C)C(C)(C)C — lower, -0.213%
- CCc1cccc(NC(=O)COC(=O)c2cc(=O)c3ccccc3o2)c1 — lower, -8.14%
- Cc1ccc(S(=O)(=O)NCCC(=O)NC2CCN(Cc3ccccc3)CC2)cc1 — lower, 4.15%
- Cc1ccc(C)c(N2CCN(C(=O)Cn3nc(C)c4sc5ccccc5c4c3=O)CC2)c1 — lower, 3.41%
- Cn1nnnc1SCCCNCc1cccc(OCc2ccc(Cl)cc2)c1 — higher, 5.77%
- COc1cc(C(=O)OCc2ccc([N+](=O)[O-])cc2)cc(OC)c1OC — lower, 2.68%
- COc1cc(/C=N\Nc2ccc([N+](=O)[O-])cn2)ccc1OCC(=O)O — lower, -16.9%
- Cc1ccc(CCNC(=O)c2nnc(Cc3cccc(F)c3)o2)cc1 — lower, -1.77%
- COc1ccc(Cl)cc1N(C)C(=O)c1cc2c(=O)oc3ccc(C)cc3c2s1 — lower, 0.493%
- COc1ccc(N2CCN(C(=O)CCc3nc(-c4ccc(C)cc4)no3)CC2)cc1 — lower, -20%
- Cc1ccc(-c2noc(CSc3nnc(-c4ccncc4)n3-c3ccc(F)cc3)n2)cc1 — lower, -3.39%
- COc1cc(OC)c(NC(=O)c2nc(-c3ccncc3)no2)cc1Cl — lower, -1.54%
- Cc1ccc(-c2noc(CSc3nnc(-c4cccs4)n3C)n2)cc1 — lower, -21.4%
- Cc1ccc(Oc2nc(-c3ccccn3)nc3ccccc23)cc1 — lower, -19.9%
- COc1ccc(-c2noc(CN(C)S(=O)(=O)c3ccc(C)cc3)n2)cc1 — lower, -2.32%
- CSc1oc(-c2cccs2)nc1S(=O)(=O)c1ccc(Br)cc1 — lower, -9.22%
- N#CCc1ccc(OC(=O)c2cccnc2)cc1 — lower, 0.653%
- Cc1cc(OC(=O)c2ccccc2)c([N+](=O)[O-])c(=O)[nH]1 — lower, -7.98%
- Cc1ccccc1NC(=O)Cn1c(=O)n(CC2CCC(C(=O)NCCc3ccccc3)CC2)c(=O)c2ccccc21 (stereo unspecified) — lower, -0.569%
- COc1ccc(CCNc2nc(-c3ccc(Cl)cc3)cc(C(F)(F)F)n2)cc1OC — lower, 0.231%
- O=C1CC(c2nnc(Cc3ccc(Cl)cc3)o2)CN1c1ccccc1 (stereo unspecified) — lower, -8.02%

With `COc1ccc(C(=O)Cc2cnn(-c3ccccc3)c2)c(O)c1` the Potency was 3.38 µM (active).
For `COc1ccc(C(=O)CC(=O)c2ccc(C)cc2)c(O)c1`, the Potency was 21.3 µM (active).
With `CC(C)(C)c1ccc(SCCc2ccncc2)cc1` the Potency was 26.9 µM (active).
`COc1cc(/C=N/O)ccc1OCc1ccc([N+](=O)[O-])cc1` was tested, and the Potency was 2.69 µM (active).
With `Cc1ccc(-c2nc(-c3ccncc3)no2)c(C)c1` the Potency was 2.13 µM (active).
For `O=C(Oc1ccc(-c2nc(-c3ccccn3)no2)cc1)c1ccccc1`, the Potency was 0.301 µM (active).
With `c1csc(-c2nc(-c3ccncc3)no2)c1` the Potency was 13.5 µM (active).
In the case of `COc1ccc(-c2noc(-c3ccc(C)cc3)n2)cc1`, the Potency was 1.51 µM (active).

`O=c1cccc(-c2ccc(Br)cc2)o1` gave an activity change, negative = inhibition of 3.87% [at 2.3 µM].
